Assay results: PubChem BioAssay (EPA / NIEHS)
“And” between values parts separate entries of the source, which are not always exact repeats. Equal values may be shown once. A structure can be active in one record and inactive in another. The source made the active and inactive calls. Rule for the calls: active = hit-call score of the fitted dose curve at least 0.9, where 1 is the maximum; inactive = score below 0.9.

Legend:
[1] = ATG_NFI_CIS: Attagene CIS-FACTORIAL HepG2 Assay for human Nuclear Factor I (NFI) (AID 2282989); conditions: HepG2 cis-regulatory reporter, NFI response element transcription; actives raise or lower the signal
How it was run: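 Reporter transcription driven by endogenous transcription factors in HepG2 cells; 24 h treatment. Quantitation by labelled RT-PCR fragments on capillary electrophoresis, gain- or loss-of-signal relative to DMSO.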

[2] = biological target: Myc proto-oncogene protein (Homo sapiens) (UniProt P01106); assay: ATG_Myc_CIS: Attagene CIS-FACTORIAL HepG2 Assay for human Myelocytomatosis (Myc) Proto-Oncogene Transcription Factor (AID 2282990); conditions: HepG2, Attagene cis-reporter transcription factor activity; actives raise or lower the signal
Sequence of Myc proto-oncogene protein (Homo sapiens) (P01106 whole entry, looked up, the tested form may be a part): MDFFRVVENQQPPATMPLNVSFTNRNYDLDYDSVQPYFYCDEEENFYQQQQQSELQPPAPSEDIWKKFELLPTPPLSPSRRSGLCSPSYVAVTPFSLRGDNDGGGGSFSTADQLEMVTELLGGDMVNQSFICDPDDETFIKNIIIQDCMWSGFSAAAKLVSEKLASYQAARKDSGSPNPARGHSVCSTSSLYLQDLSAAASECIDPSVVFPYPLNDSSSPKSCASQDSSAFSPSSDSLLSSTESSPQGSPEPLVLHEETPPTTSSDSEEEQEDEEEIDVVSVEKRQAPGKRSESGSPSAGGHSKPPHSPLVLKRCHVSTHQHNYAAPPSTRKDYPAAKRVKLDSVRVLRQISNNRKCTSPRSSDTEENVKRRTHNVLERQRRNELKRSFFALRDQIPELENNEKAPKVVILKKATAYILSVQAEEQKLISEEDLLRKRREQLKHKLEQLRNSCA
How it was run: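 Fluorescence intensity of reporter-specific cDNA fragments, separated by capillary electrophoresis, gives the signal. Transfected HepG2 cells carrying cis-promoter reporter constructs are incubated with compound for 24 h; DMSO serves as baseline.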

[3] = ATG_NF_kB_CIS: Attagene CIS-FACTORIAL HepG2 Assay for human Nuclear Factor Kappa B (NF-kB) (AID 2282991); conditions: HepG2 Attagene cis-factorial NF-kB reporter mRNA; actives raise or lower the signal
How it was run: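 DMSO served as negative control and baseline for bidirectional curve fitting. Transiently transfected HepG2 cells were dosed for 24 h, then reporter transcripts were measured by RT-PCR with capillary electrophoresis detection.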

[4] = ATG_NRF2_ARE_CIS: Attagene CIS-FACTORIAL HepG2 Assay for human Nuclear Factor Erythroid 2 Related Factor 2 (NFR2) response to Antioxidant Response Elements (ARE) (AID 2282992); conditions: HepG2 Attagene ARE/NRF2 reporter, transcription factor activity; actives raise or lower the signal;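 for AC50: reporter mRNA level measured by RT-PCR and capillary electrophoresis fluorescence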
How it was run: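 Cis-factorial assay: transfected HepG2 reporter library, 24 h dosing, mRNA readout via RT-PCR/CE; DMSO-referenced bidirectional analysis.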

[5] = ATG_Oct_MLP_CIS: Attagene CIS-FACTORIAL HepG2 Assay for human Octamer-Binding Transcription Factor (Oct) (AID 2282993); conditions: HepG2 Attagene cis-factorial Oct reporter, mRNA; actives raise or lower the signal
How it was run: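 Transfected HepG2 cells, 24 h treatment. Reporter mRNA quantified by RT-PCR–capillary electrophoresis; bidirectional fitting against DMSO.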

[6] = biological target: Cellular tumor antigen p53 (Homo sapiens) (UniProt P04637); assay: ATG_p53_CIS: Attagene CIS-FACTORIAL HepG2 Assay for human p53 Transcription Factor (AID 2282994); conditions: HepG2 p53 cis-element reporter, Attagene mRNA; actives raise or lower the signal
Sequence of Cellular tumor antigen p53 (Homo sapiens) (P04637 whole entry, looked up): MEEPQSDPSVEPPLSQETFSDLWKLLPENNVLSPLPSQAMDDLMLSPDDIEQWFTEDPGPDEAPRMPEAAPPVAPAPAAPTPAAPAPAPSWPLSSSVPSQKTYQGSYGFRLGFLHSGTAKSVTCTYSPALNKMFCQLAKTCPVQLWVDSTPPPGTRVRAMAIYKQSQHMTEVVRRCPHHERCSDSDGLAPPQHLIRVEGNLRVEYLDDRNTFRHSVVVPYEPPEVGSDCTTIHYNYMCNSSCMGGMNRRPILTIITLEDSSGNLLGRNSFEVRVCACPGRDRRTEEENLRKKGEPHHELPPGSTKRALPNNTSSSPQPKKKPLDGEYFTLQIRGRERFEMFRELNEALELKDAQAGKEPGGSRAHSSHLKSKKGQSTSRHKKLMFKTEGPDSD
How it was run: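 Using HepG2 hepatoma cells carrying cis-acting multiplexed reporters, mRNA induction is detected after a 24 h exposure. Gain- and loss-of-signal responses are fitted relative to DMSO-treated cells.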

[7] = BSK_3C_TissueFactor: BioMAP Diversity Plus: 3C Assay for Tissue Factor Biomarker Activity (AID 2282997); conditions: BioMAP 3C HUVEC, tissue factor biomarker readout; actives raise or lower the signal
How it was run: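 Dosing of human umbilical vein endothelial cells preceded a 24 h incubation. Tissue Factor was then read by ELISA, with increases and decreases both scored relative to DMSO controls.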

[8] = BSK_3C_uPAR: BioMAP Diversity Plus: 3C Assay for Urokinase-type plasminogen activator receptor (uPAR) Biomarker Activity (AID 2282998); conditions: BioMAP 3C HUVEC, uPAR biomarker ELISA; actives raise or lower the signal
How it was run: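 Readout: ELISA for surface uPAR. System: human umbilical vein endothelial primary cells, 24 h after chemical exposure. Analysis: bidirectional fit, DMSO baseline.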

[9] = BSK_4H_Eotaxin3: BioMAP Diversity Plus: 4H Assay for Eotaxin 3 Biomarker Activity (AID 2283000); conditions: primary human endothelial cells (HUVEC); actives raise or lower the signal
How it was run: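 Human umbilical vein endothelial cells (BSK_4H system) dosed with test chemical; Eotaxin-3 (CCL26) measured by ELISA 24 h after dosing. Bidirectional curve fitting relative to DMSO negative control as baseline.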

[10] = BSK_3C_VCAM1: BioMAP Diversity Plus: 3C Assay for Vascular cell adhesion molecule 1 (VCAM1) Biomarker Activity (AID 2282999); conditions: BioMAP 3C HUVEC, VCAM1 ELISA, cytokine-stimulated; actives raise or lower the signal
How it was run: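 Human umbilical vein endothelial cells (3C system), biomarker read by ELISA 24 h after dosing; bidirectional fit against DMSO baseline. Cytotoxicity tracked by SRB total-protein staining in parallel cultures at biomarker time.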

Measured: AC50

CC=O
inactive: [1] | [2] | [3] | [4] | [5] | [6]

CCC1CO1 (centres undefined)
inactive: [1] | [2] | [3] | [4] | [5] | [6]

CCOC(OCC)C(=O)c1ccccc1
inactive: [1] | [2] | [3] | [4] | [5] | [6]

Brc1cc(Br)c(Oc2c(Br)cc(Br)c(Br)c2Br)cc1Br
inactive: [1] | [2] | [3] | [4] | [5] | [6]

CCOCCOCC
inactive: [1] | [2] | [3] | [4] | [5] | [6]

COc1cc([N+](=O)[O-])ccc1N
inactive: [1] | [2] | [3] | [4] | [5] | [6]

OCC1CCC(CO)CC1 (centres undefined)
inactive: [1] | [2] | [3] | [4] | [5] | [6]

CCCCCCc1ccc(N)cc1
inactive: [1] | [2] | [3] | [5]
active: [4] 2.51 µM | [6] 6.32 µM

O=c1cc(-c2ccccc2)oc2ccc3ccccc3c12
inactive: [1] | [2] | [3] | [5] | [6]
active: [4] 182 nM and 134 nM

C/C=C/C(=O)C1=C(C)CCCC1(C)C
active: [1] 65.1 µM | [4] 3.93 µM | [5] 27.1 µM | [6] 164 µM
inactive: [2] | [3]

NC(C(F)(F)F)C(F)(F)F
inactive: [1] | [2] | [3] | [4] | [5] | [6]

O=C(OC(=O)C(F)(F)C(F)(F)F)C(F)(F)C(F)(F)F
inactive: [1] | [2] | [3] | [4] | [5] | [6]

CCCCCCCCC1CCC(=O)O1 (centres undefined)
inactive: [1] | [2] | [3] | [4] | [5] | [6]

COc1ccccc1NC(=O)c1cc2ccccc2cc1O
inactive: [3] | [4]
active: [1] 30.4 µM | [2] 100 µM | [5] 26.7 µM | [6] 17.4 µM

FC(F)(F)C(F)(F)C(F)(F)C(F)(F)I
inactive: [1] | [2] | [3] | [4] | [5] | [6]

CC1COCc2cc3c(cc21)C(C)(C)C(C)C3(C)C (centres undefined)
active: [1] 170 µM | [2] 120 µM | [3] 166 µM | [4] 41.2 µM
inactive: [5] | [6]

O=S(=O)(O)c1ccc2cc(O)ccc2c1
inactive: [1] | [2] | [3] | [4] | [5] | [6]

FC(F)=C(F)C(F)(F)C(F)(F)C(F)(F)C(F)F
inactive: [1] | [2] | [3] | [4] | [5] | [6]

CC(C)(c1ccc(Oc2ccc(N)cc2)cc1)c1ccc(Oc2ccc(N)cc2)cc1
inactive: [1] | [2] | [3] | [5] | [6]
active: [4] 3.71 µM

O=C1Cc2ccccc2N1c1c(Cl)cccc1Cl
inactive: [1] | [2] | [5]
active: [4] 23.2 µM

CCCCCCCCCCCC(=O)O
active: [4] 100 µM | [5] 90.6 µM
inactive: [1] | [2] | [4] | [5]

Cc1cc(C(C)(C)C)c(O)c(C(C)(C)C)c1
active: [1] 51.6 µM and 20.5 µM | [2] 51 µM and 92.8 µM | [4] 57.7 µM and 60 µM | [5] 33.4 µM and 89.4 µM
inactive: [6]

CC(C)(C)c1ccc(O)c(O)c1
active: [7] 3.97 µM | [9] 7.29 µM
not listed: [4] | [10]
inactive: all other assays above

Cc1ccc(C)c(S(=O)(=O)O)c1
inactive: [1] | [2] | [4] | [5] | [6]

O=C(NCc1ncc(C(F)(F)F)cc1Cl)c1c(Cl)cccc1Cl
active: [3] 21.8 µM | [4] 1.97 µM
not listed: [10]
inactive: all other assays above

CCC(C)c1ccccc1O (centres undefined)
active: [4] 74.7 µM
inactive: [1] | [2] | [4] | [5] | [7] | [8] | [10] | [9]

Cc1ccccc1C(OCCN(C)C)c1ccccc1 (centres undefined)
active: [4] 71.4 µM | [5] 119 µM | [6] 52.6 µM and 88.3 µM
inactive: [1] | [2] | [4] | [5]

CCC(C)c1nccnc1OC (centres undefined)
inactive: [1] | [2] | [4] | [5] | [6]

Cc1ccc(C(=O)c2ccccc2)cc1
active: [4] 28 µM | [7] 11.3 µM | [9] 28.4 µM
not listed: [10]
inactive: all other assays above

O=C(CC(=O)C(F)(F)C(F)(F)C(F)(F)F)c1cccs1
inactive: [1] | [2] | [5] | [6]
active: [4] 12.9 µM and 20.2 µM | [5] 9.28 µM | [7] 29.2 µM and 35.5 µM | [8] 46.7 µM and 30 µM | [9] 34.6 µM and 39.1 µM

C=CC(=C)CC/C=C(\C)CCC=C(C)C
active: [4] 19 µM
not listed: [10]
inactive: all other assays above

CCOC(C)=O
inactive: [1] | [2] | [4] | [5] | [6]

C=CC(=O)OCCN(CC)CC
active: [1] 27.4 µM | [4] 144 µM | [5] 48.9 µM | [6] 169 µM
inactive: [2]

CNNCc1ccc(C(=O)NC(C)C)cc1
inactive: [1] | [2] | [4] | [5] | [6]

Cc1cccc2c1ccc1ccccc12
active: [7] 0.0495 µM
not listed: [10]
inactive: all other assays above

NCCN
inactive: [1] | [2] | [4] | [5] | [6]

O=S(=O)(O)C(F)(F)C(F)(F)C(F)(F)C(F)(F)C(F)(F)C(F)(F)C(F)(F)C(F)(F)C(F)(F)C(F)(F)F
active: [3] 14.6 µM and 9.12 µM | [4] 47.3 µM and 25.4 µM | [8] 24.6 µM and 13.3 µM | [9] 5.83 µM
inactive: [1] | [2] | [5] | [6] | [7] | [9]

CCCCCCCCCCCCCCC
not listed: [6] | [10]
inactive: all other assays above

Nc1ccn([C@@H]2O[C@H](CO)[C@@H](O)C2O)c(=O)n1 (some centres undefined)
inactive: [1] | [2] | [4] | [5]

CCCCCCCCCCCC
active: [9] 30.2 µM
inactive: [1] | [2] | [3] | [4] | [5] | [7] | [8] | [9]

Nc1cc(Cl)c(-c2cc(Cl)c(N)cc2Cl)cc1Cl
inactive: [6]
active: [1] 17.3 µM | [2] 7.12 µM | [4] 12.5 µM | [5] 11.1 µM

c1ccc2c(c1)CCC2
inactive: [1] | [2] | [4] | [5] | [6]

Oc1cc2ccccc2cc1O
active: [4] 100 µM
not listed: [10]
inactive: all other assays above

CCCCC=O
not listed: [6] | [10]
inactive: all other assays above

O=C(O)C(=O)O
inactive: [1] | [2] | [4] | [5] | [6]

O=C(Nc1cccc([N+](=O)[O-])c1)c1cc2ccccc2cc1O
active: [4] 1.37 µM
inactive: [1] | [2] | [5] | [6]

CCCCC(CC)C(=O)OCCOCCOCCOCCOC(=O)C(CC)CCCC (centres undefined)
active: [4] 100 µM
not listed: [6] | [10]
inactive: all other assays above

COc1cc(OC)nc(NC(=O)NS(=O)(=O)Nc2ccccc2C(=O)N(C)C)n1
not listed: [10]
inactive: all other assays above

Cn1sccc1=O
active: [1] 163 µM | [2] 187 µM | [4] 161 µM | [5] 171 µM

CCCCCC(C)OC(=O)COc1ccc(Cl)c2cccnc12 (centres undefined)
active: [4] 42.4 µM
inactive: [1] | [2] | [5] | [6]

O=C1c2ccc(O)c(O)c2C(=O)c2c(O)ccc(O)c21
active: [3] 31.1 µM | [4] 6.19 µM | [8] 8.14 µM
not listed: [10]
inactive: all other assays above

CC1CCC(C(=O)O)CC1 (centres undefined)
inactive: [1] | [2] | [4] | [5] | [6]

O=C(c1cc(O)c(O)c(O)c1)c1ccc(O)c(O)c1O
inactive: [1] | [2] | [4] | [5]
active: [6] 100 µM

CCc1ccccc1O
inactive: [1] | [2] | [5]
active: [4] 37.1 µM

OCC(CO)(CBr)CBr
not listed: [6] | [10]
inactive: all other assays above

NS(=O)(=O)O
inactive: [1] | [2] | [4] | [5] | [6]

CCc1cccc(CC)c1NC(=O)C(=O)O
inactive: [2] | [3] | [4] | [5] | [6]

Cc1ccc2ccc3ccc(C)cc3c2c1
inactive: [2] | [3] | [5] | [6]
active: [4] 61.3 µM

C=CC(C)(CCC=C(C)C)OC(C)=O (centres undefined)
active: [7] 27.8 µM | [8] 31.5 µM | [9] 34.2 µM
not listed: [3] | [10]
inactive: all other assays above

OCCN1CN(CCO)CN(CCO)C1
inactive: [2] | [6]
active: [1] 144 µM | [4] 56.5 µM | [5] 160 µM | [7] 20 µM | [8] 32.6 µM | [9] 30.2 µM
